Compound activity as filed in PubChem BioAssay.
Shh pathway inh = Hedgehog pathway signaling inhibitors, primary screen, luminescence, Shh-LIGHT2 cells, Gli-luciferase; Shh-LIGHT2 Gli-luciferase reporter, 30 h; inhibition, % (concentration not given with the values); actives 2.1% (n = 22,000); AID 2313, 2010;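 active means mean inhibition across valid replicates above about 65%, limit read from the data; inconclusive means mean under the limit, yet half or more replicates past it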;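 further: pathway switched on by Shh-conditioned medium diluted 1 in 25 in low serum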
MITF inhib = inhibitors of MITF, primary screen, MITF inhibitor project, cell-based, luminescence. TRPM1 promoter luciferase, 24 h. inhibition, % (no concentration beside the values). actives 0.28% (n = 37,000); in the data active means inhibition above about 85%; inconclusive means no clear call, values can overlap the other calls; inactive means below about 68%;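 further: human melanocyte line stably carrying TRPM1 promoter luciferase reporter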
NOMO-1 viab = NOMO-1 AML cell viability reduction, primary screen, STK33 inhibitor project, CellTiter-Glo luminescence. NOMO-1 AML viability, 72 h. inhibition, % (test concentration not listed). actives 7.5% (n = 37,000); in the data active means inhibition above about 80%; inconclusive means no clear call, values can overlap the other calls
* hit, by the source's call; ! = a repeat was not active. Compounds with a hit are over-represented: about 7.8% of the library has one in this group of screens.

Screening C[C@H](CO)N1C[C@H](C)[C@H](CN(C)Cc2ccc(C(=O)O)cc2)Oc2ccc(NC(=O)Nc3cccc4ccccc34)cc2CC1=O returned MITF inhib -5 and NOMO-1 viab 9.
`C=C1C(=O)O[C@@H]2[C@H]3C(=C)[C@@H](O[C@@H]4O[C@H](CO)[C@@H](OC(=O)/C=C/c5ccc(O)c(O)c5)[C@H](O)[C@H]4O)C[C@H]3C(=C)C[C@@H](O)[C@@H]12` gave Shh pathway inh -14.
Screening Cn1c(SCC(=O)n2c3c(c4ccccc42)CCCC3)nnc1-c1ccco1 returned MITF inhib 18 and NOMO-1 viab 109*.
For Cc1cc(NC(=O)CSc2nnc(-c3ccccc3Cl)n2C)ccc1Br the results were MITF inhib 46 and NOMO-1 viab 32.
Screening COc1cc(C)c(Br)cc1S(=O)(=O)NCC1CCCO1 (stereo unspecified) returned MITF inhib -36 and NOMO-1 viab -16.
For C=C[C@](C)(CC/C=C(\C)CC[C@H](O)C(C)(C)O)O[C@@H]1O[C@H](CO)[C@@H](O)[C@H](O)[C@H]1O the results were Shh pathway inh -14, MITF inhib -11 and NOMO-1 viab -5.
Cc1ccc(S(=O)(=O)N2C(=O)CCC2C(=O)Nc2ccccc2-c2ccccc2)cc1 (stereo unspecified) was read as MITF inhib -7 and NOMO-1 viab -7.
Screening C[C@@H]1CN([C@H](C)CO)C(=O)c2cccc(NC(=O)Nc3ccccc3)c2O[C@@H]1CN(C)Cc1ccc(C(=O)O)cc1 returned Shh pathway inh -7, MITF inhib -17 and NOMO-1 viab -18.
Screening C[C@@H]1CN([C@H](C)CO)C(=O)Cc2cc(NC(=O)Cc3ccccc3)ccc2O[C@@H]1CN(C)Cc1ccc(Cl)c(Cl)c1 returned Shh pathway inh 26, MITF inhib 28 and NOMO-1 viab 127*.
For Cc1cccc(OCC(=O)Nc2ccccc2CO)c1C the results were MITF inhib -19 and NOMO-1 viab 2.
C[C@@H]1CN([C@@H](C)CO)C(=O)c2cccc(NC(=O)Nc3ccc(C(F)(F)F)cc3)c2O[C@H]1CN(C)C(=O)NC1CCCCC1 was read as Shh pathway inh -32, MITF inhib 26 and NOMO-1 viab 73.
For CCOC(=O)c1c(NC(=O)CSc2nc3ccccc3c(=O)[nH]2)sc2c1CCCC2 the results were MITF inhib 10 and NOMO-1 viab 107*.
Cc1ccc(C(C)C)c(OCC(=O)Nc2cc(-c3nc4ccccc4o3)ccc2C)c1 was read as MITF inhib 27 and NOMO-1 viab -12.
`C=CCSc1nnc2c(n1)OC(c1ccc(-c3ccc(F)cc3)o1)N(C(C)=O)c1ccccc1-2` (stereo unspecified) gave Shh pathway inh 9, MITF inhib -3 and NOMO-1 viab 35.
Screening CCc1ccc2nc(N3C(=O)C(=O)C(C(=O)c4ccco4)C3c3cc(OC)ccc3OC)sc2c1 (stereo unspecified) returned MITF inhib -8 and NOMO-1 viab 25.
Screening C[C@@H]1CN([C@@H](C)CO)C(=O)Cc2cc(NC(=O)Nc3ccc(F)cc3)ccc2O[C@@H]1CN(C)Cc1ccc(Cl)c(Cl)c1 returned Shh pathway inh -13, MITF inhib 29 and NOMO-1 viab 103*.
Screening CS(=O)(=O)N(CC(=O)NC1CCCCCC1)c1ccc(I)cc1 returned MITF inhib -103 and NOMO-1 viab 23.
Screening COc1ccccc1CC(=O)Nc1ccc(-c2nc3ccccc3[nH]2)cc1 returned MITF inhib 72 and NOMO-1 viab 135*.
Screening CC(C)NC(=O)Nc1cccc2c1O[C@H](CN(C)S(=O)(=O)c1ccc(F)cc1)[C@H](C)CN([C@H](C)CO)C2=O returned Shh pathway inh -3, MITF inhib 0 and NOMO-1 viab 5.
For COc1cc(C2NC(=S)NC(c3ccccc3)=C2C(=O)c2ccccc2)cc(I)c1OCCO (stereo unspecified) the results were MITF inhib -22 and NOMO-1 viab 26.
Screening C[C@@H]1CN([C@@H](C)CO)C(=O)c2cccc(NC(=O)Nc3ccc(C(F)(F)F)cc3)c2O[C@@H]1CN(C)Cc1ccc(C(=O)Nc2ccccc2N)cc1 returned MITF inhib -28 and NOMO-1 viab 128*.
COc1cc2ncnc(Nc3cccc(Cl)c3)c2cc1OC was read as Shh pathway inh -9, MITF inhib 52 and NOMO-1 viab 89*!.
`C[C@H]1CN([C@@H](C)CO)C(=O)Cc2cc(NS(=O)(=O)c3ccc(Cl)cc3)ccc2O[C@H]1CN(C)Cc1ccc(C(=O)Nc2ccccc2N)cc1` gave MITF inhib 16 and NOMO-1 viab 139*.
`C[C@H]1CN([C@@H](C)CO)C(=O)Cc2cc(NC(=O)Nc3ccccc3)ccc2O[C@H]1CN(C)S(=O)(=O)c1ccc(Cl)cc1` gave Shh pathway inh 11, MITF inhib 30 and NOMO-1 viab 113*.
